Test results from PubChem BioAssay AID1159580 (chemical genetic matrix, 2015).
Among all 5,500 compounds or so, about 2,000 (36%) were called active. Not shown: some 18% with an inconclusive outcome. The list shows a part of the results. Values without a mark were called inactive. Rule as the data show it: active = normalized growth mostly below about 0.91 (no sharp cut-off); inconclusive = no clear call, values can overlap the other calls; inactive = mostly above about 0.92.

Assay: chemical genetic growth profiling, strain panel (AID 1159580);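 also: tested at 20 µM; growth read once vehicle control cultures reached saturation at 30 °C; 1 = growth at the plate median or of vehicle wells; lower values mean less growth of the strain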
Conditions: growth OD
[1] = S. cerevisiae deletion strains, locus YCL061C, strain MRC1, stronger effect = lower value

## Cc1cccc(Nc2cc(Cl)nc(SCC(=O)O)n2)c1C
S. cerevisiae deletion strains, locus YAL021C, strain ccr4, stronger effect = lower value
  normalized growth: 0.932
S. cerevisiae deletion strains, locus YAL026C, strain drs2, stronger effect = lower value
  normalized growth: 1.01
S. cerevisiae deletion strains, locus YAL030W, strain snc1, stronger effect = lower value
  normalized growth: 1
S. cerevisiae deletion strains, locus YBL061C, strain skt5, stronger effect = lower value
  normalized growth: 0.999
S. cerevisiae deletion strains, locus YBR009C, strain hhf1, stronger effect = lower value
  normalized growth: 1.06
S. cerevisiae deletion strains, locus YBR023C, strain chs3, stronger effect = lower value
  normalized growth: 1
S. cerevisiae deletion strains, locus YBR171W, strain sec66, stronger effect = lower value
  normalized growth: 0.988
S. cerevisiae deletion strains, locus YBR231C, strain swc5, stronger effect = lower value
  normalized growth: 1.01
S. cerevisiae deletion strains, locus YBR279W, strain paf1, stronger effect = lower value
  normalized growth: 1.01
S. cerevisiae deletion strains, locus YCL011C, strain gbp2, stronger effect = lower value
  normalized growth: 0.987
S. cerevisiae deletion strains, locus YCL016C, strain dcc1, stronger effect = lower value
  normalized growth: 1.01
[1]
  normalized growth: 0.984
S. cerevisiae deletion strains, locus YCL069W, strain vba3, stronger effect = lower value
  normalized growth: 0.99
S. cerevisiae deletion strains, locus YCR088W, strain abp1, stronger effect = lower value
  normalized growth: 0.988
S. cerevisiae deletion strains, locus YDL005C, strain med2, stronger effect = lower value
  normalized growth: 0.99
S. cerevisiae deletion strains, locus YDL040C, strain nat1, stronger effect = lower value
  normalized growth: 0.996
S. cerevisiae deletion strains, locus YDR001C, strain nth1, stronger effect = lower value
  normalized growth: 0.984
S. cerevisiae deletion strains, locus YDR069C, strain doa4, stronger effect = lower value
  normalized growth: 0.998
S. cerevisiae deletion strains, locus YDR137W, strain rgp1, stronger effect = lower value
  normalized growth: 0.934
S. cerevisiae deletion strains, locus YDR159W, strain sac3, stronger effect = lower value
  normalized growth: 1.03
S. cerevisiae deletion strains, locus YDR195W, strain ref2
  normalized growth: 0.987
S. cerevisiae deletion strains, locus YDR297W, strain sur2, stronger effect = lower value
  normalized growth: 0.991
S. cerevisiae deletion strains, locus YDR334W, strain swr1, stronger effect = lower value
  normalized growth: 0.969
S. cerevisiae deletion strains, locus YDR335W, strain msn5, stronger effect = lower value
  normalized growth: 0.996
S. cerevisiae deletion strains, locus YDR392W, strain spt3, stronger effect = lower value
  normalized growth: 0.965
S. cerevisiae deletion strains, locus YEL003W, strain gim4, stronger effect = lower value
  normalized growth: 0.999
S. cerevisiae deletion strains, locus YEL037C, strain rad23, stronger effect = lower value
  normalized growth: 0.999
S. cerevisiae deletion strains, locus YEL061C, strain CIN8 (second series), stronger effect = lower value
  normalized growth: 0.991
S. cerevisiae deletion strains, locus YER015W, strain faa2, stronger effect = lower value
  normalized growth: 1.02
S. cerevisiae deletion strains, locus YER016W, strain bim1, stronger effect = lower value
  normalized growth: 1.01
S. cerevisiae deletion strains, locus YER111C, strain swi4, stronger effect = lower value
  normalized growth: 1.01
S. cerevisiae deletion strains, locus YER155C, strain BEM2 (second series), stronger effect = lower value
  normalized growth: 1.04
S. cerevisiae deletion strains, locus YFR010W, strain ubp6, stronger effect = lower value
  normalized growth: 1
S. cerevisiae deletion strains, locus YGL167C, strain pmr1, stronger effect = lower value
  normalized growth: 0.997
S. cerevisiae deletion strains, locus YGL173C, strain kem1, stronger effect = lower value
  normalized growth: 1
S. cerevisiae deletion strains, locus YGL227W, strain vid30, stronger effect = lower value
  normalized growth: 1
S. cerevisiae deletion strains, locus YGL240W, strain doc1, stronger effect = lower value
  normalized growth: 1.03
S. cerevisiae deletion strains, locus YGL253W, strain hxk2, stronger effect = lower value
  normalized growth: 1.01
S. cerevisiae deletion strains, locus YHR013C, strain ard1, stronger effect = lower value
  normalized growth: 0.977
S. cerevisiae deletion strains, locus YHR027C, strain rpn1, stronger effect = lower value
  normalized growth: 0.987
S. cerevisiae deletion strains, locus YHR142W, strain chs7, stronger effect = lower value
  normalized growth: 0.936
S. cerevisiae deletion strains, locus YJL092W, strain hpr5, stronger effect = lower value
  normalized growth: 0.983
S. cerevisiae deletion strains, locus YJL095W, strain BCK1 (second series), stronger effect = lower value
  normalized growth: 0.987
S. cerevisiae deletion strains, locus YJL115W, strain asf1, stronger effect = lower value
  normalized growth: 0.98
S. cerevisiae deletion strains, locus YJL129C, strain trk1, stronger effect = lower value
  normalized growth: 0.986
S. cerevisiae deletion strains, locus YJL154C, strain vps35, stronger effect = lower value
  normalized growth: 0.992
S. cerevisiae deletion strains, locus YJL164C, strain tpk1, stronger effect = lower value
  normalized growth: 0.978
S. cerevisiae deletion strains, locus YJL166W, strain qcr8, stronger effect = lower value
  normalized growth: 1.01
S. cerevisiae deletion strains, locus YJL187C, strain SWE1, stronger effect = lower value
  normalized growth: 0.996
S. cerevisiae deletion strains, locus YKL160W, strain elf1, stronger effect = lower value
  normalized growth: 0.955
S. cerevisiae deletion strains, locus YKR026C, strain gcn3, stronger effect = lower value
  normalized growth: 0.988
S. cerevisiae deletion strains, locus YKR091W, strain srl3, stronger effect = lower value
  normalized growth: 0.989
S. cerevisiae deletion strains, locus YLL001W, strain dnm1, stronger effect = lower value
  normalized growth: 1
S. cerevisiae deletion strains, locus YLL026W, stronger effect = lower value
  normalized growth: 0.992
S. cerevisiae deletion strains, locus YLL041C, strain sdh2, stronger effect = lower value
  normalized growth: 0.99
S. cerevisiae deletion strains, locus YLR027C, strain aat2, stronger effect = lower value
  normalized growth: 0.993
S. cerevisiae deletion strains, locus YLR221C, strain rsa3, stronger effect = lower value
  normalized growth: 0.997
S. cerevisiae deletion strains, locus YLR258W, strain gsy2, stronger effect = lower value
  normalized growth: 1.01
S. cerevisiae deletion strains, locus YLR262C, strain YPT6 (second series), stronger effect = lower value
  normalized growth: 0.962
S. cerevisiae deletion strains, locus YLR320W, strain mms22, stronger effect = lower value
  normalized growth: 0.989
S. cerevisiae deletion strains, locus YLR342W, strain FKS1, stronger effect = lower value
  normalized growth: 1
S. cerevisiae deletion strains, locus YLR357W, strain rsc2, stronger effect = lower value
  normalized growth: 1.02
S. cerevisiae deletion strains, locus YLR370C, strain arc18, stronger effect = lower value
  normalized growth: 0.992
S. cerevisiae deletion strains, locus YLR384C, strain iki3, stronger effect = lower value
  normalized growth: 0.998
S. cerevisiae deletion strains, locus YML120C, strain ndi1, stronger effect = lower value
  normalized growth: 0.986
S. cerevisiae deletion strains, locus YMR058W, strain fet3, stronger effect = lower value
  normalized growth: 0.983
S. cerevisiae deletion strains, locus YMR125W, strain sto1, stronger effect = lower value
  normalized growth: 0.988
S. cerevisiae deletion strains, locus YMR129W, stronger effect = lower value
  normalized growth: 0.973
S. cerevisiae deletion strains, locus YMR205C, strain PFK2, stronger effect = lower value
  normalized growth: 1.05
S. cerevisiae deletion strains, locus YMR231W, strain pep5, stronger effect = lower value
  normalized growth: 0.992
S. cerevisiae deletion strains, locus YNL071W, strain lat1, stronger effect = lower value
  normalized growth: 0.985
S. cerevisiae deletion strains, locus YNL209W, strain ssb2, stronger effect = lower value
  normalized growth: 0.993
S. cerevisiae deletion strains, locus YNL248C, strain rpa49, stronger effect = lower value
  normalized growth: 0.933
S. cerevisiae deletion strains, locus YNL322C, strain KRE1 (second series), stronger effect = lower value
  normalized growth: 0.996
S. cerevisiae deletion strains, locus YNR049C, strain mso1, stronger effect = lower value
  normalized growth: 0.988
S. cerevisiae deletion strains, locus YOR001W, strain rrp6, stronger effect = lower value
  normalized growth: 0.974
S. cerevisiae deletion strains, locus YOR070C, strain gyp1, stronger effect = lower value
  normalized growth: 1
S. cerevisiae deletion strains, locus YOR080W, strain dia2, stronger effect = lower value
  normalized growth: 1.02
S. cerevisiae deletion strains, locus YOR083W, strain WHI5, stronger effect = lower value
  normalized growth: 0.942
S. cerevisiae deletion strains, locus YOR106W, strain vam3, stronger effect = lower value
  normalized growth: 0.946
S. cerevisiae deletion strains, locus YOR265W, strain rbl2, stronger effect = lower value
  normalized growth: 0.992
S. cerevisiae deletion strains, locus YOR270C, strain vph1, stronger effect = lower value
  normalized growth: 0.972
S. cerevisiae deletion strains, locus YOR290C, strain snf2, stronger effect = lower value
  normalized growth: 0.976
S. cerevisiae deletion strains, locus YPL051W, strain arl3, stronger effect = lower value
  normalized growth: 0.974
S. cerevisiae deletion strains, locus YPL078C, strain atp4, stronger effect = lower value
  normalized growth: 0.925
S. cerevisiae deletion strains, locus YPL106C, strain sse1, stronger effect = lower value
  normalized growth: 1.01
S. cerevisiae deletion strains, locus YPL240C, strain hsp82, stronger effect = lower value
  normalized growth: 0.978

## Cc1c(Cl)cccc1SCC(=O)O
S. cerevisiae deletion strains, locus YAL013W, strain DEP1, stronger effect = lower value
  normalized growth: 0.944
S. cerevisiae deletion strains, locus YBR229C, strain ROT2, stronger effect = lower value
  normalized growth: 0.958
[1]
  normalized growth: 0.989
S. cerevisiae deletion strains, locus YDL101C, strain DUN1, stronger effect = lower value
  normalized growth: 0.973
S. cerevisiae deletion strains, locus YDL134C, strain PPH21, stronger effect = lower value
  normalized growth: 1.01
S. cerevisiae deletion strains, locus YDR150W, strain NUM1, stronger effect = lower value
  normalized growth: 0.926
S. cerevisiae deletion strains, locus YEL061C, strain CIN8, stronger effect = lower value
  normalized growth: 0.977
S. cerevisiae deletion strains, locus YGR078C, strain PAC10, stronger effect = lower value
  normalized growth: 0.964
S. cerevisiae deletion strains, locus YHR030C, strain SLT2, stronger effect = lower value
  normalized growth: 1.06
S. cerevisiae deletion strains, locus YHR087W, strain rtc3, stronger effect = lower value
  normalized growth: 0.984
S. cerevisiae deletion strains, locus YJR043C, strain POL32, stronger effect = lower value
  normalized growth: 0.973
S. cerevisiae deletion strains, locus YJR075W, strain HOC1, stronger effect = lower value
  normalized growth: 0.937
S. cerevisiae deletion strains, locus YKL190W, strain CNB1, stronger effect = lower value
  normalized growth: 1.01
S. cerevisiae deletion strains, locus YLR039C, strain RIC1, stronger effect = lower value
  normalized growth: 1
S. cerevisiae deletion strains, locus YLR058C, strain SHM2 (second series), stronger effect = lower value
  normalized growth: 0.967
S. cerevisiae deletion strains, locus YLR085C, strain ARP6, stronger effect = lower value
  normalized growth: 1.03
S. cerevisiae deletion strains, locus YLR262C, strain YPT6, stronger effect = lower value
  normalized growth: 0.995
S. cerevisiae deletion strains, locus YML094W, strain GIM5, stronger effect = lower value
  normalized growth: 0.997
S. cerevisiae deletion strains, locus YMR219W, strain ESC1, stronger effect = lower value
  normalized growth: 0.945 (active)
S. cerevisiae deletion strains, locus YMR263W, strain SAP30, stronger effect = lower value
  normalized growth: 0.941
S. cerevisiae deletion strains, locus YNL153C, strain GIM3, stronger effect = lower value
  normalized growth: 0.942
S. cerevisiae deletion strains, locus YNL298W, strain CLA4 (second series), stronger effect = lower value
  normalized growth: 1.02
S. cerevisiae deletion strains, locus YNL322C, strain KRE1, stronger effect = lower value
  normalized growth: 0.944
S. cerevisiae deletion strains, locus YNR030W, strain Alg12, stronger effect = lower value
  normalized growth: 1
S. cerevisiae deletion strains, locus YPL055C, strain LGE1, stronger effect = lower value
  normalized growth: 0.837
S. cerevisiae deletion strains, locus YPL241C, strain CIN2, stronger effect = lower value
  normalized growth: 1
S. cerevisiae deletion strains, locus YPR135W, strain CTF4, stronger effect = lower value
  normalized growth: 1.06
S. cerevisiae strains, strain wild type, stronger effect = lower value
  normalized growth: 1.01
